This is an account of results in the supplement of paper PMC6992640.

Each structure is given as a SMILES string.

The subject of the assay is WHIM30 (cells of a triple-negative basal-like breast cancer xenograft). Description: cell viability of combination (% of vehicle); higher = less cytotoxic. The following applies: 1 µM; 72 h; partner dose: 10 nM. Here is the method: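 PDX cells were treated for 72 h with each drug at 1 µM plus carfilzomib (10 nM; 100 nM for WHIM2). Luciferase viability is expressed as percent of vehicle.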
On to `CN(C)CC=CC(=O)Nc1cc2c(Nc3ccc(F)c(Cl)c3)ncnc2cc1OC1CCOC1.O=C(O)C=CC(=O)O.O=C(O)C=CC(=O)O` (stereo not given) [Afatinib dimaleate] + CC(C)C[C@H](NC(=O)[C@H](CCc1ccccc1)NC(=O)CN1CCOCC1)C(=O)N[C@@H](Cc1ccccc1)C(=O)N[C@@H](CC(C)C)C(=O)[C@@]1(C)CO1 [Carfilzomib], for which the “cell viability of combination” value was 12.9.

`C1=C\COCc2cc(ccc2OCCN2CCCC2)Nc2nccc(n2)-c2cccc(c2)COC/1` [Pacritinib] + CC(C)C[C@H](NC(=O)[C@H](CCc1ccccc1)NC(=O)CN1CCOCC1)C(=O)N[C@@H](Cc1ccccc1)C(=O)N[C@@H](CC(C)C)C(=O)[C@@]1(C)CO1 [Carfilzomib]: the “cell viability of combination” value was 11.5.

Consider `COc1ncc(-c2ccc3nccc(-c4ccnnc4)c3c2)cc1NS(=O)(=O)c1ccc(F)cc1F` + CC(C)C[C@H](NC(=O)[C@H](CCc1ccccc1)NC(=O)CN1CCOCC1)C(=O)N[C@@H](Cc1ccccc1)C(=O)N[C@@H](CC(C)C)C(=O)[C@@]1(C)CO1 [Carfilzomib], for which the “cell viability of combination” value was determined as 8.27.

Take `CC(C)C[C@H](NC(=O)[C@H](Cc1ccccc1)NC(=O)c1cnccn1)B(O)O` [Bortezomib] + CC(C)C[C@H](NC(=O)[C@H](CCc1ccccc1)NC(=O)CN1CCOCC1)C(=O)N[C@@H](Cc1ccccc1)C(=O)N[C@@H](CC(C)C)C(=O)[C@@]1(C)CO1 [Carfilzomib]: the “cell viability of combination” value was 5.02.

Turning to `COc1cc(Nc2ncc(F)c(Nc3ccc4c(n3)N(COP(=O)(O)O)C(=O)C(C)(C)O4)n2)cc(OC)c1OC` [Fostamatinib (R788)] + CC(C)C[C@H](NC(=O)[C@H](CCc1ccccc1)NC(=O)CN1CCOCC1)C(=O)N[C@@H](Cc1ccccc1)C(=O)N[C@@H](CC(C)C)C(=O)[C@@]1(C)CO1 [Carfilzomib], the “cell viability of combination” value was found to be 16.9.

Take `COCCn1c2c([n+](Cc3cnccn3)c1C)C(=O)c1ccccc1C2=O.[Br-]` + CC(C)C[C@H](NC(=O)[C@H](CCc1ccccc1)NC(=O)CN1CCOCC1)C(=O)N[C@@H](Cc1ccccc1)C(=O)N[C@@H](CC(C)C)C(=O)[C@@]1(C)CO1 [Carfilzomib]: the “cell viability of combination” value amounted to 6.3.

For `CC(=O)C1(O)Cc2c(O)c3c(c(O)c2C(OC2CC(N)C(O)C(C)O2)C1)C(=O)c1ccccc1C3=O.Cl` (stereo not given) [Idarubicin HCl] + CC(C)C[C@H](NC(=O)[C@H](CCc1ccccc1)NC(=O)CN1CCOCC1)C(=O)N[C@@H](Cc1ccccc1)C(=O)N[C@@H](CC(C)C)C(=O)[C@@]1(C)CO1 [Carfilzomib], the “cell viability of combination” value amounted to 5.43.

In the case of `Br.Cc1ccc(Sc2ccccc2N2CCNCC2)c(C)c1` + CC(C)C[C@H](NC(=O)[C@H](CCc1ccccc1)NC(=O)CN1CCOCC1)C(=O)N[C@@H](Cc1ccccc1)C(=O)N[C@@H](CC(C)C)C(=O)[C@@]1(C)CO1 [Carfilzomib], the “cell viability of combination” value was 15.7.

Turning to `[O-]n1ccccc1=S.[O-]n1ccccc1=S.[Zn+2]` [Zinc Pyrithione] + CC(C)C[C@H](NC(=O)[C@H](CCc1ccccc1)NC(=O)CN1CCOCC1)C(=O)N[C@@H](Cc1ccccc1)C(=O)N[C@@H](CC(C)C)C(=O)[C@@]1(C)CO1 [Carfilzomib], the “cell viability of combination” value worked out at 13.4.

With `CN1CCN(CCCN2c3ccccc3Sc3ccc(C(F)(F)F)cc32)CC1.Cl.Cl` [Trifluoperazine 2HCl] + CC(C)C[C@H](NC(=O)[C@H](CCc1ccccc1)NC(=O)CN1CCOCC1)C(=O)N[C@@H](Cc1ccccc1)C(=O)N[C@@H](CC(C)C)C(=O)[C@@]1(C)CO1 [Carfilzomib], the “cell viability of combination” value is 16.7.

As for `COC(=O)C1=C(C)NC(C)=C(C(=O)OCCN(C)Cc2ccccc2)C1c1cccc([N+](=O)[O-])c1.Cl` (stereo not given) [Nicardipine HCl] + CC(C)C[C@H](NC(=O)[C@H](CCc1ccccc1)NC(=O)CN1CCOCC1)C(=O)N[C@@H](Cc1ccccc1)C(=O)N[C@@H](CC(C)C)C(=O)[C@@]1(C)CO1 [Carfilzomib], the “cell viability of combination” value is 13.8.

For `COC(=O)C12CCC(C)(C)CC1C1C(=O)C=C3C4(C)C=C(C#N)C(=O)C(C)(C)C4CCC3(C)C1(C)CC2` (stereo not given) [Bardoxolone methyl] + CC(C)C[C@H](NC(=O)[C@H](CCc1ccccc1)NC(=O)CN1CCOCC1)C(=O)N[C@@H](Cc1ccccc1)C(=O)N[C@@H](CC(C)C)C(=O)[C@@]1(C)CO1 [Carfilzomib], the “cell viability of combination” value was found to be 14.3.

In the case of `CCc1oc2ccccc2c1C(=O)c1cc(Br)c(O)c(Br)c1` [Benzbromarone] + CC(C)C[C@H](NC(=O)[C@H](CCc1ccccc1)NC(=O)CN1CCOCC1)C(=O)N[C@@H](Cc1ccccc1)C(=O)N[C@@H](CC(C)C)C(=O)[C@@]1(C)CO1 [Carfilzomib], the “cell viability of combination” value came out at 20.1.

For `COC(=O)c1ccc2c(c1)NC(=O)C2=C(Nc1ccc(N(C)C(=O)CN2CCN(C)CC2)cc1)c1ccccc1` [Nintedanib (BIBF 1120)] + CC(C)C[C@H](NC(=O)[C@H](CCc1ccccc1)NC(=O)CN1CCOCC1)C(=O)N[C@@H](Cc1ccccc1)C(=O)N[C@@H](CC(C)C)C(=O)[C@@]1(C)CO1 [Carfilzomib], the “cell viability of combination” value is 24.9.

With `CC(NCCCc1cccc(C(F)(F)F)c1)c1cccc2ccccc12` (stereo not given) [Cinacalcet] + CC(C)C[C@H](NC(=O)[C@H](CCc1ccccc1)NC(=O)CN1CCOCC1)C(=O)N[C@@H](Cc1ccccc1)C(=O)N[C@@H](CC(C)C)C(=O)[C@@]1(C)CO1 [Carfilzomib], the “cell viability of combination” value was determined as 19.5.

In the case of `COc1cc(C(=O)O)ccc1NC(=O)C1NC(CC(C)(C)C)C(C#N)(c2ccc(Cl)cc2F)C1c1cccc(Cl)c1F` (stereo not given) + CC(C)C[C@H](NC(=O)[C@H](CCc1ccccc1)NC(=O)CN1CCOCC1)C(=O)N[C@@H](Cc1ccccc1)C(=O)N[C@@H](CC(C)C)C(=O)[C@@]1(C)CO1 [Carfilzomib], the “cell viability of combination” value came to 23.5.

Consider `CN1CCN(CCOc2cc(OC3CCOCC3)c3c(Nc4c(Cl)ccc5c4OCO5)ncnc3c2)CC1` [Saracatinib (AZD0530)] + CC(C)C[C@H](NC(=O)[C@H](CCc1ccccc1)NC(=O)CN1CCOCC1)C(=O)N[C@@H](Cc1ccccc1)C(=O)N[C@@H](CC(C)C)C(=O)[C@@]1(C)CO1 [Carfilzomib], for which the “cell viability of combination” value worked out at 21.1.

For the compound `COc1cc2c(Nc3ccc(Br)cc3F)ncnc2cc1OCC1CCN(C)CC1` [Vandetanib (ZD6474)] + CC(C)C[C@H](NC(=O)[C@H](CCc1ccccc1)NC(=O)CN1CCOCC1)C(=O)N[C@@H](Cc1ccccc1)C(=O)N[C@@H](CC(C)C)C(=O)[C@@]1(C)CO1 [Carfilzomib], the “cell viability of combination” value turned out to be 15.1.

For `COc1cc2c(Oc3ccc(NC(=O)C4(C(=O)Nc5ccc(F)cc5)CC4)cc3F)ccnc2cc1OCCCN1CCOCC1` + CC(C)C[C@H](NC(=O)[C@H](CCc1ccccc1)NC(=O)CN1CCOCC1)C(=O)N[C@@H](Cc1ccccc1)C(=O)N[C@@H](CC(C)C)C(=O)[C@@]1(C)CO1 [Carfilzomib], the “cell viability of combination” value amounted to 22.4.

Regarding `CCC(=C(c1ccccc1)c1ccc(OCCN(C)C)cc1)c1ccccc1.O=C(O)CC(O)(CC(=O)O)C(=O)O` [Tamoxifen Citrate] + CC(C)C[C@H](NC(=O)[C@H](CCc1ccccc1)NC(=O)CN1CCOCC1)C(=O)N[C@@H](Cc1ccccc1)C(=O)N[C@@H](CC(C)C)C(=O)[C@@]1(C)CO1 [Carfilzomib], the “cell viability of combination” value was found to be 23.8.
